Calls of active or inactive are those of the source. The rule behind the calls is not given here.
Each molecule was assayed against Pantothenate synthetase (Mycobacterium tuberculosis (strain ATCC 25618 / H37Rv)) (UniProt P9WIL5) (assay: Recombinant Mtb pantothenate synthetase (PanC) inhibitors, coupled enzyme, confirmatory (AID 375;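 note: 0% = full reaction with vehicle and 100% = no enzyme background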)). Conditions: coupled enzyme assay; at 10 µM, active compounds read high.
Pantothenate synthetase (Mycobacterium tuberculosis (strain ATCC 25618 / H37Rv)), sequence (P9WIL5 whole entry, looked up): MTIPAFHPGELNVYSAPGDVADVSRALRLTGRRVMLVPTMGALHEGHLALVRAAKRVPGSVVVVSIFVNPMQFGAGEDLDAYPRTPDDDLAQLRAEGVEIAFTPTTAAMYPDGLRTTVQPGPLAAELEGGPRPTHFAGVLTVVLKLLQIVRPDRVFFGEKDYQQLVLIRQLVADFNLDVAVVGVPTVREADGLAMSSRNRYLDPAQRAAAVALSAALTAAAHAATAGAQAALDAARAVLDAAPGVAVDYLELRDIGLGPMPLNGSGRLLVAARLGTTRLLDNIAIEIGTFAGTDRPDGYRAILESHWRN

Structure (SMILES) | inhibition
COc1cccc(C(=O)NCc2nnc(SCC(=O)Nc3nccs3)n2-c2ccccc2)c1 | 2% (inactive)
CCCCn1nnc(NC(=O)c2cc3ccccc3o2)n1 | 0% (inactive)
O=C(Oc1ccc2ccc(OC(=O)N3CCOCC3)cc2c1)N1CCOCC1 | 0% (inactive)
O=C(Nc1ccccc1C(=O)N1CCN(c2ccccc2)CC1)c1ccco1 | 0% (inactive)
Cc1ccc(NC(=O)C2CCCN(S(=O)(=O)c3cnc[nH]3)C2)cc1F (stereo not given) | 0% (inactive)
CC1=C(C(N)=O)C(c2ccc(Cl)cc2Cl)n2ncnc2N1 (stereo not given) | 0% (inactive)
C=CCn1c(C)cc(C(=O)CSc2nc3ccccc3c(=O)[nH]2)c1C | 0% (inactive)
CCCCC[C@H](O)/C=C/[C@@H]1[C@@H](CCCCCCC(=O)O)[C@@H](O)C[C@H]1O | 0% (inactive)
O=S(=O)(c1ccccc1)c1nc(-c2cccs2)oc1NCC1CCCO1 (stereo not given) | 3% (inactive)
CC(C)OC(=O)CSc1nnc(Cc2ccccc2)n1Cc1ccco1 | 8% (inactive)
O=C(OC1CCc2ccccc2C1=O)c1ccccc1O (stereo not given) | 0% (inactive)
COc1ccc(C(=O)N2CCN(c3nc4cc(C)ccc4cc3C#N)CC2)c(OC)c1 | 0% (inactive)
CCN(CC)C(=O)Oc1ccccc1NC(C)=O | 1% (inactive)
CC1(C)CC(=O)N(CC(=O)NCc2ccccc2)c2ccccc2S1(=O)=O | 0% (inactive)
NC(=O)C1CCN(c2nc(-c3ccccc3)nc3ccccc23)CC1 | 0% (inactive)
Cc1ccc(S(=O)(=O)C(C#N)c2nc3ccccc3nc2OC(C)C)cc1 (stereo not given) | 0% (inactive)
COCCn1nnnc1SCC(=O)N1CCCCC1 | 0% (inactive)
CC(=O)Nc1c(C(=O)O)[nH]c2ccccc12 | 0% (inactive)
CCCCOc1ccc(-c2ncc(C(=O)OCC)c(N)n2)cc1 | 11% (inactive)
Cc1ccc(S(=O)(=O)N2CCOCC2)cc1C(=O)Nc1ccc(-c2cn3ccsc3n2)cc1 | 3% (inactive)

Structure (SMILES) | inhibition
c1ccc(Cn2nnnc2C(c2ccccn2)N2CCOCC2)cc1 (stereo not given) | 0% (inactive)
COC(=O)c1sccc1NC(=O)c1csc(C)c1 | 6% (inactive)
CN(C)Cc1cn(CCC(=O)O)c2ccccc12 | 1% (inactive)
CC(C)CC(c1nnnn1CC1CCCO1)N1CCN(Cc2ccc3c(c2)OCO3)CC1 (stereo not given) | 0% (inactive)
COc1ccc(N2CCN(C(c3cccs3)C(C)NC(=O)c3ccco3)CC2)cc1 (stereo not given) | 0% (inactive)
O=C(O)c1cccc(COCC(F)(F)C(F)F)c1 | 0% (inactive)
COc1ccccc1S(=O)(=O)n1cc(Cc2ccccc2)c(N)n1 | 0% (inactive)
CC(O)CN(Cc1cccc(Cl)c1)CC(C)O (stereo not given) | 5% (inactive)
O=C(Nc1ccc(N2CCCCC2)cc1)c1ccc(F)cc1 | 0% (inactive)
O=S(=O)(NC1CCCC1)c1ccc(S(=O)(=O)N2CCc3ccccc32)cc1 | 0% (inactive)
Oc1ccc(Nc2nc(-c3ccc(O)cc3)cs2)cc1 | 2% (inactive)
Cc1cccc(-n2nnnc2SCc2csc(-c3ccccc3)n2)c1 | 0% (inactive)
COC(=O)c1ccccc1OCC(=O)NC1CCCCC1 | 0% (inactive)
COc1ccc(-c2nnc(SCCC(=O)O)n2-c2ccccc2)cc1 | 0% (inactive)
COc1nc(C)ccc1-c1noc(-c2ccncc2)n1 | 2% (inactive)
Cc1cccc(-n2nnc(C(=O)NCc3ccccc3)c2N)c1 | 0% (inactive)
CCOC(=O)c1ccc(N2C(=O)CC(N3CCN(C/C=C/c4ccccc4)CC3)C2=O)cc1 (stereo not given) | 2% (inactive)
O=C(c1ccco1)N1CCN(S(=O)(=O)c2ccc3c(c2)CCN3C(=O)C2CCC2)CC1 | 0% (inactive)
Cc1cccc(OCC(=O)N2CCC(N3CCCCCC3)CC2)c1 | 0% (inactive)
COc1ccc(-n2c(SCC(=O)Nc3ccc(C(=O)O)cc3)nnc2-c2cccs2)cc1 | 0% (inactive)

Source: PubChem BioAssay
